Among the test systems are NCI-H23 lung; NCI-H226 lung; NCI-H322M lung; HOP-62 NSCLC; NCI-H460 lung; HOP-92 NSCLC; NCI-H522 lung; A549/ATCC NSCLC; 786-0 renal; COLO 205 colon.
Common to all, as to test: NCI-60 one-dose screen, 48 h (100 = growth as untreated, 0 = no growth, -100 = all killed)
What all share (settings): 10 µM unless noted

The structures appear in SMILES notation. The panel holds about 83,000 compounds, 20% with a hit somewhere; the sample as a whole holds those more often.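 Single-dose data. Exposure time 48 hours. Values below 10 considered active.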 Values without a mark were called inactive. Active and inactive are the calls of the source.

As for `N#Cc1c(NC(=O)c2ccccc2)sc2c1CCC(=O)C2`, the growth with NCI-H23 lung is 5.05% (active); in the assay with NCI-H226 lung, 14.7%; in the assay on NCI-H322M lung, 71.9%; with HOP-62 NSCLC, 40.7%; in the assay on NCI-H460 lung, 16.3%; in the assay with HOP-92 NSCLC it was -22.9% (active). In addition, the growth in the assay with NCI-H522 lung was -12.7% (active); with A549/ATCC NSCLC, 52.7%; with 786-0 renal it was 25.9%; with COLO 205 colon, -46.4% (active).
In the case of `COC(C(=O)[C@@H](O)[C@@H](C)O)[C@@H]1Cc2cc3cc(O[C@H]4C[C@@H](O[C@H]5C[C@@H](O)[C@H](O)C(C)O5)[C@H](O)C(C)O4)c(C)c(O)c3c(O)c2C(=O)[C@H]1O[C@H]1C[C@@H](O[C@H]2C[C@@H](O[C@H]3C[C@@H](O)[C@H](OC)C(C)O3)[C@@H](O)C(C)O2)[C@H](O)C(C)O1` (stereo not given in full), the growth is -30.6% (active) with NCI-H23 lung; 7.45% (active) with NCI-H226 lung; 5.34% (active) in the assay with NCI-H322M lung; -6.87% (active) in the assay with HOP-62 NSCLC; 9.27% (active) with NCI-H460 lung; -2.22% (active) with HOP-92 NSCLC. Further, the growth in the assay with NCI-H522 lung is -26.8% (active); in the assay with A549/ATCC NSCLC, 3.24% (active); in the assay on 786-0 renal, 4.65% (active); in the assay on COLO 205 colon, -44.4% (active).
As to `C#CCOc1cccc(Nc2ncnc3c(NC(=O)C=C)cccc23)c1`, the growth is 38.9% in the assay on NCI-H23 lung; 52% in the assay on NCI-H226 lung; 54.9% with NCI-H322M lung; 39% in the assay on HOP-62 NSCLC; 12.8% in the assay with NCI-H460 lung; 9.26% (active) with HOP-92 NSCLC. The growth in the assay on NCI-H522 lung was -5.23% (active); with A549/ATCC NSCLC, 27.5%; in the assay on 786-0 renal, 14%; with COLO 205 colon it was 26.3%.
With `Cn1cccc1C(=O)C1C(c2cccc([N+](=O)[O-])c2)C2C3CCCCC3CN2C12C(=O)Nc1ccc(Cl)cc12` (stereo not given), the growth was 49.3% in the assay on NCI-H23 lung; 41.5% with NCI-H226 lung; 75.6% with NCI-H322M lung; 62.3% in the assay on HOP-62 NSCLC; 37.3% with NCI-H460 lung; 35% in the assay on HOP-92 NSCLC. Also, the growth in the assay on NCI-H522 lung is 52.3%; with A549/ATCC NSCLC, 29.1%; with 786-0 renal, 66.4%; in the assay on COLO 205 colon, 20.6%.
`CCOC(=O)/C=C1\S/C(=N\Nc2cc(=O)[nH]c3ccc(Cl)cc23)N(c2ccccc2)C1=O`: the growth with NCI-H23 lung was 90.5%; with NCI-H226 lung, 89.6%; with NCI-H322M lung, 98.6%; in the assay with HOP-62 NSCLC, 88%; with NCI-H460 lung it was 102%; in the assay with HOP-92 NSCLC, 91.7%. For the same compound, the growth with NCI-H522 lung is 79.7%; in the assay on A549/ATCC NSCLC, 105%; with 786-0 renal, 93.8%; in the assay on COLO 205 colon, 65%.
Take `COc1ccc(/C=C2\C(=O)N=C3N2NC(c2cc(Br)ccc2O)C=C(C)N3c2ccccc2)cc1` (stereo not given): the growth was 94.7% in the assay with NCI-H23 lung; 85.1% in the assay on NCI-H226 lung; 97.3% in the assay with NCI-H322M lung; 108% in the assay on HOP-62 NSCLC; 104% in the assay with NCI-H460 lung; 93.6% in the assay with HOP-92 NSCLC. Besides, the growth in the assay with NCI-H522 lung is 95.1%; with A549/ATCC NSCLC, 96%; in the assay with 786-0 renal, 101%; with COLO 205 colon, 115%.
With `O=C(Cn1c2c(c3ccccc31)CCCC2)Nc1ccc(-c2nc3ccccc3s2)cc1`, the growth is 94.5% with NCI-H23 lung; 106% in the assay with NCI-H226 lung; 101% in the assay with NCI-H322M lung; 102% with HOP-62 NSCLC; 101% with NCI-H460 lung; 89.6% with HOP-92 NSCLC. Besides, the growth in the assay with NCI-H522 lung is 94.9%; in the assay on A549/ATCC NSCLC, 105%; in the assay on 786-0 renal, 109%; in the assay on COLO 205 colon it was 104%.
Consider `COc1ccc(-c2nnc(-c3ccc4c(c3)nc(-c3ccncc3)n4C3CCCCC3)o2)cc1`, for which the growth with NCI-H23 lung was 72.8%; in the assay on NCI-H226 lung, 63.6%; in the assay with NCI-H322M lung, 82%; with HOP-62 NSCLC it was 67.7%; in the assay with NCI-H460 lung it was 73.7%; with HOP-92 NSCLC, 44.8%. Moreover, the growth in the assay on NCI-H522 lung is 61.4%; in the assay with A549/ATCC NSCLC it was 59.2%; in the assay on 786-0 renal, 66.3%; in the assay on COLO 205 colon, 59.2%.
In the case of `CN(C)c1ccc(Nc2cc(-c3cccc(OC(F)(F)F)c3)nc3ccc(N4CCCC4)cc23)cc1`, the growth with NCI-H23 lung is 27.2%; in the assay with NCI-H226 lung, 103%; in the assay with NCI-H322M lung it was 46.3%; in the assay on HOP-62 NSCLC it was 61.3%; in the assay on NCI-H460 lung, -70.9% (active); in the assay on HOP-92 NSCLC, 85.3%. For the same compound, the growth in the assay on NCI-H522 lung is 87.7%; with A549/ATCC NSCLC, -32.8% (active); with 786-0 renal, 2.11% (active); in the assay on COLO 205 colon, 70.6%.
As for `CC1(C)CC[C@]2(C(=O)O)CC[C@]3(C)C(=CC[C@@H]4[C@@]5(C)C/C(=C/O)C(=O)C(C)(C)[C@@H]5CC[C@]43C)[C@@H]2C1`, the growth was 22.2% in the assay on NCI-H23 lung; 96.2% with NCI-H226 lung; 62.2% in the assay with NCI-H322M lung; 73.1% in the assay with HOP-62 NSCLC; 83.6% with NCI-H460 lung; 89% with HOP-92 NSCLC. For the same compound, the growth in the assay with NCI-H522 lung is 25.2%; in the assay with A549/ATCC NSCLC, 89.4%; in the assay with 786-0 renal, 84.3%; in the assay on COLO 205 colon, 74.9%.
As for `Cc1oc(-c2ccc(Cl)cc2)nc1/C=C/C(=O)c1ccccc1`, the growth was 98.8% in the assay with NCI-H23 lung; 88.4% with NCI-H226 lung; 101% in the assay with NCI-H322M lung; 110% with HOP-62 NSCLC; 103% in the assay with NCI-H460 lung; 88.4% in the assay on HOP-92 NSCLC. Further, the growth in the assay on NCI-H522 lung was 93.1%; in the assay with A549/ATCC NSCLC, 99.1%; in the assay with 786-0 renal it was 96.4%; in the assay on COLO 205 colon, 114%.
As to `CC(C)NC1CCC(Nc2ccnc3cc(Cl)ccc23)CC1` (stereo not given), the growth was 101% in the assay with NCI-H23 lung; 83.6% with NCI-H226 lung; 88.2% in the assay on NCI-H322M lung; 78.1% with HOP-62 NSCLC; 101% in the assay on NCI-H460 lung; 46.8% with HOP-92 NSCLC. Besides, the growth in the assay with NCI-H522 lung was 78.5%; with A549/ATCC NSCLC, 91.1%; in the assay with 786-0 renal, 90.4%; in the assay with COLO 205 colon it was 69.3%.

These data come from PubChem BioAssay (NCI).
